Assay [1] can be described thus: Cell Viability - BJ (AID 421; calls by dose curve;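 also: potency is read from the fitted curve at half-maximal effect; cells exposed to compound for 40 hours at 37 °C before readout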). The settings on record: BJ fibroblast viability, qHTS. The procedure, abridged:
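Cytotoxicity in human BJ foreskin fibroblasts is scored as loss of cellular ATP after a 40-hour exposure, measured by luciferase luminescence. Controls are DMSO and 100 uM tamoxifen.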

Assay [2] is described as follows: Cell Viability - HepG2 (AID 433; calls by dose curve;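 also: potency is read from the fitted curve at half-maximal effect; cells exposed to compound for 40 hours; potency for ATP loss meaning cytotoxicity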). The note with it: qHTS. The procedure, abridged: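 ATP luminescence (CellTiter-Glo) after 40 h compound exposure, 37 °C, HepG2, 1500 cells/well, complete medium. Normalized: DMSO = basal, 100 uM tamoxifen = 100% inhibition. AC50 via standard Hill equation.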
A general note: In qHTS, concentration-response curves come from the screen itself.

Assay [3] can be described thus: Cell Viability - Mesenchymal (AID 546).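 Also: cells exposed to compound for 40 hours before reading.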 The settings on record: mesenchymal cells viability, qHTS; activity change, negative = cytotoxicity: at 91.7 µM (top of the series). The essentials: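 Human kidney mesenchymal cells from normal renal glomeruli, 1000 cells/well, rested 5 hr at 37 °C, then treated 40 hr at 37 °C in complete medium. Cellular ATP read by CellTiter-Glo luminescence; AC50 from Hill-equation fits.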

Assay [4] is described as follows: Cellular Toxicity (caspase-3) Jurkat (AID 655).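 Also: cells exposed to compound for 16 h at 37 °C before reading.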 The note with it: Jurkat caspase-3 activation, luminescence; caspase-3 activation: at 92.2 µM (top of the series), DMSO = 0%, tamoxifen = 100%. The procedure, abridged: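 Luminescent caspase-3/7 readout (aminoluciferin substrate cleavage) in human T-cell leukemia Jurkat cells after 16 hr compound exposure. Concentration-response normalized to DMSO and 100 uM tamoxifen; AC50 by standard Hill equation.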

A short description of assay [5]: Cell Viability - LYMP2-003 (AID 965).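 Also: cells exposed to compounds for 24 h before reading; 0% = DMSO only and full effect = 92 µM tetraoctylammonium bromide; nearly all actives have a fitted effect of over 50% in size.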 The note with it: LYMP2-003 lymphoblastoid cell viability; series mostly up to 92.2 µM. The procedure, abridged: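 CellTiter-Glo luminescence (cellular ATP) after 24 h compound exposure at 37 C in complete medium; 2500 cells/well, 5 h settling beforehand. Concentration-response fitted to standard Hill equation for AC50. Tetraoctylammonium bromide served as positive control.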

Assay [6] is described as follows: Cell Viability - LYMP2-011 (AID 969).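 Also: 0% = DMSO only and full inhibition = 92 µM tetraoctylammonium bromide; nearly all actives have a fitted effect of over 60% in size.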 The note with it: LYMP2-011 lymphoblastoid cells viability; series mostly up to 92.2 µM. The essentials:
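Acute toxicity is scored as a concentration-dependent drop in intracellular ATP of a human lymphoblastoid line after 24 hr treatment. Values are AC50s modeled with the Hill equation.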

The nature of assay [7]: Cell Viability - LYMP2-021 (AID 974).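 Also: compound exposure lasts 24 hours at 37 °C; % is scaled to controls: 0 for no effect and ±100 for the full control effect; nearly all actives have a fitted effect of over 55% in size.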 The note with it: LYMP2-021 lymphoblastoid cells viability; series mostly up to 92.2 µM. The procedure, abridged: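 Concentration-response cytotoxicity in a human lymphoblastoid line: 24 hr treatment at 37 C in complete culture medium, tetraoctylammonium bromide as positive control, luminescent ATP quantitation as viability measure.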

The nature of assay [8]: Cell Viability - LYMP2-023 (AID 975).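 Also: cellular ATP measured by luciferase luminescence as viability proxy; plate controls were DMSO only for no effect and 92 µM tetraoctylammonium bromide control for full effect; nearly all actives have a fitted effect of over 55% in size.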 The note with it: LYMP2-023 lymphoblastoid cell viability; series mostly up to 92.2 µM. The procedure, abridged:
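Concentration-dependent drop in intracellular ATP measures acute cytotoxicity in a human lymphoblastoid line treated for 24 hours in complete culture medium. AC50 values are taken from Hill-equation fits of qHTS data.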

The nature of assay [9]: Cell Viability - LYMP2-025 (AID 976).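 Also: plate controls were DMSO only for no effect and tetraoctylammonium bromide control for full effect.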 The settings on record: LYMP2-025 lymphoblastoid cell viability; series mostly up to 92.2 µM. The essentials: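 In qHTS format, LYMP2-025 lymphoblastoid cells in complete culture medium received compound for 24 hr; ATP-based CellTiter-Glo signal gave viability, with AC50 derived by Hill equation.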
The nature of assay [10]: Cell Viability - LYMP2-002 (AID 977).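 Also: plate controls were DMSO only for no effect and 92 µM tetraoctylammonium bromide for full effect.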 The settings on record: LYMP2-002 lymphoblastoid cell viability, qHTS; series mostly up to 92.2 µM. The procedure, abridged:
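Human lymphoblastoid LYMP2-002 cells, 2500 per well, exposed to compounds for 24 h at 37 C in complete medium; viability read as intracellular ATP by CellTiter-Glo luminescence, AC50 from Hill fits.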

A short description of assay [11]: Cell Viability - LYMP2-008 (AID 980). Also: % is scaled to controls: 0 for no effect and ±100 for the full control effect; nearly all actives have a fitted effect of over 60% in size. The note with it: LYMP2-008 lymphoblastoid cell viability, qHTS; series mostly up to 92.2 µM. The essentials:
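Acute cytotoxicity is scored as concentration-dependent loss of cellular ATP in a human lymphoblastoid line after 24 hr treatment at 37 C. ATP is quantified by luciferase luminescence.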

Assay [12] can be described thus: Cell Viability - LYMP2-014 (AID 983).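 Also: plate controls were DMSO only for no effect and 92 µM tetraoctylammonium bromide for full effect; nearly all actives have a fitted effect of over 50% in size.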 The note with it: LYMP2-014 lymphoblastoid cells, viability qHTS; series mostly up to 92.2 µM. The procedure, abridged: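 Decrease in intracellular ATP after 24 hr treatment at 37 C, measured by luciferase luminescence, indicated cytotoxicity. Concentration-response data were fitted with the standard Hill equation to give AC50.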

Assay [13] can be described thus: Cell Viability - LYMP2-016 (AID 984). Also: % is scaled to controls: 0 for no effect and ±100 for the full control effect; nearly all actives have a fitted effect of over 55% in size. The note with it: LYMP2-016 lymphoblastoid cell viability, qHTS; series mostly up to 92.2 µM. The essentials:
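qHTS, 1536-well: 2500 LYMP2-016 cells/well, 5 hr 37 C, compound added, 24 hr 37 C, CellTiter-Glo 30 min RT, luminescence. Tetraoctylammonium bromide positive control. AC50 via Hill fit.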

The nature of assay [14]: Cell Viability - LYMP2-018 (AID 985).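 Also: compound exposure lasted 24 hr at 37 °C; plate controls were DMSO only for no effect and tetraoctylammonium bromide at 92 µM for full effect; nearly all actives have a fitted effect of over 50% in size.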 The settings on record: LYMP2-018 lymphoblastoid cells, viability (qHTS); series mostly up to 92.2 µM. The procedure, abridged:
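Acute cytotoxicity is scored as a concentration-dependent drop in intracellular ATP after 24 hr exposure of the lymphoblastoid line in complete culture medium, measured by luciferase luminescence. Potency is expressed as AC50 from Hill modelling.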

Assay [15] can be described thus: Cell Viability - LYMP2-022 (AID 987).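 Also: 0% = DMSO alone and full effect = tetraoctylammonium bromide at 92 µM; nearly all actives have a fitted effect of over 55% in size.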 The settings on record: LYMP2-022 lymphoblastoid cell viability; series mostly up to 92.2 µM. The procedure, abridged:
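Acute toxicity in a human lymphoblastoid line is scored as decreased intracellular ATP after 24 hr compound treatment at 37 C. ATP is measured by CellTiter-Glo luminescence; curves are fitted with the Hill equation to give AC50.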

The nature of assay [16]: Cell Viability - LYMP2-024 (AID 988).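 Also: plate controls were DMSO only for no effect and 92 µM tetraoctylammonium bromide for full effect; nearly all actives have a fitted effect of over 60% in size.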 The note with it: LYMP2-024 lymphoblastoid cell viability; series mostly up to 92.2 µM. The procedure, abridged: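 Acute toxicity is measured as concentration-dependent loss of intracellular ATP in a human lymphoblastoid line treated 24 hours at 37 C. Luciferase luminescence quantifies ATP; AC50 values come from standard Hill-equation modelling.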

Assay [17] is described as follows: Cell Viability - LYMP2-026 (AID 989). Also: % is scaled to controls: 0 for no effect and ±100 for the full control effect; nearly all actives have a fitted effect of over 50% in size. The note with it: LYMP2-026 lymphoblastoid cell viability, qHTS; series mostly up to 92.2 µM. The procedure, abridged:
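Concentration-dependent loss of intracellular ATP in human lymphoblastoid cells after 24 hr at 37 C, quantified by luciferase luminescence. AC50 derived from standard Hill equation.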

The nature of assay [18]: qHTS assay for small molecule antagonists of retinoid X receptor alpha signaling (AID 588546; active = well fitted inhibition curve with a large enough effect in the signal ratio, with a control signal flat, not every such curve was filed as active; the % refers to the signal ratio;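 also: cells stimulated with 9-cis-retinoic acid as agonist; % is scaled to controls: 0 for no effect and ±100 for the full control effect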). The settings on record: HEK293T RXRa-UAS-bla, beta-lactamase ratio, antagonist mode; measured here: W530 green channel, cytotoxicity proxy. The essentials: (§1)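 Beta-lactamase reporter inhibition, read as CCF4 fluorescence ratio (ex 405, em 460/530 nm) after 2 h at RT. HEK293T UAS-bla cells, 2500/well, were stimulated with 9-cis-RA at 500 or 100 nM final alongside test compound for 18 h at 37 C.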

Assay [19] deals with Retinoic acid receptor RXR-alpha (Homo sapiens) (UniProt P19793). Described as above. The settings on record: HEK293T RXRa-UAS-bla, beta-lactamase ratio, antagonist mode. The procedure, abridged: as §1
Chain of Retinoic acid receptor RXR-alpha (Homo sapiens) (P19793 whole entry, looked up): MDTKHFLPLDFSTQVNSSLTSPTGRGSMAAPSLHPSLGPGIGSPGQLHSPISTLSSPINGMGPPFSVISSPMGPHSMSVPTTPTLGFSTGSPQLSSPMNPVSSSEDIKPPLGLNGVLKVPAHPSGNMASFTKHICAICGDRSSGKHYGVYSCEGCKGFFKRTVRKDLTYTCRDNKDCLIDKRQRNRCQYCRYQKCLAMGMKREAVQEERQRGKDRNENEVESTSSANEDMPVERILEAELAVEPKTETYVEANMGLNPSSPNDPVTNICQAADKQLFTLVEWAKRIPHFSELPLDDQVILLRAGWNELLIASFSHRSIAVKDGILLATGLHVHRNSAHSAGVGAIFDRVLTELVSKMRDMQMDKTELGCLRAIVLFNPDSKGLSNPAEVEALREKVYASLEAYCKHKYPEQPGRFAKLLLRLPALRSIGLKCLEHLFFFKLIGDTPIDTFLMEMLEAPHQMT
Assay [20] can be described thus: qHTS assay for environmental chemicals that activate the Aryl hydrocarbon Receptor (AhR) signaling pathway (AID 651777). Also: % of control where 0% means no effect; nearly all actives have a fitted effect of over 15% in size. The note with it: 1A2-DRE human hepatoma cells, luciferase, 24 h; activation: stronger effect = higher value. The procedure, abridged:
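AhR activation is scored as a rise in luciferase from a stable DRE–CYP1A2 promoter construct in human hepatoma cells. Treatment lasts 24 hr at 37 C; detection uses One-Glo after 30 min at room temperature.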

Where “and” joins values, the source holds several entries; their conditions need not be identical. Equal values may be shown once. Inconclusive results are not listed. Calls of active or inactive are those of the source. Unless noted, calls follow the shape of the dose curve; as a rule, active = well fitted curve in the direction sought with a large enough effect; inconclusive = small, poorly fitted or top-dose-only effect, or another doubt; inactive = no such curve, though single readings can be large; an effect the other way counts as inactive or inconclusive.

For `Oc1ccc2c(c1)OCO2`, the Potency in assay [1] and in assay [2] was > 92 µM (inactive) throughout. The Potency entry in assay [3], in [4], in [5], in assay [6], in [7] and in [8] was “inactive” throughout. Besides, the Potency result in [9], in [10], in assay [11], in assay [12], in assay [13] and in assay [14] was “inactive” each time. In addition, the Potency result in assay [15], in [16] and in [17] was “inactive” throughout. The results for the max response in [18] and in [19] were 5.56% and 10.9% (inactive), respectively. Also, the activation in assay [20] is -0.0594% (inactive).

With `O=[N+]([O-])c1ccc(F)cc1F`, the Potency in [1] and in assay [2] was > 92 µM (inactive) each time. In addition, the Potency result in [3], in assay [4], in assay [5], in assay [6], in [7] and in assay [8] was “inactive” each time. Also, the Potency result in assay [9], in assay [10], in assay [11], in assay [12], in assay [13] and in assay [14] was “inactive” throughout. For the same compound, the Potency result in assay [17] is “inactive”. The max response in assay [18] was -4.17%; in assay [19], 10.7% (inactive). In addition, the activation in assay [20] was 0.688% (inactive).

For the compound `c1c[nH]cn1`, the Potency in [1] and in assay [2] was > 92 µM (inactive) each time. Besides, the Potency result in [3], in [4], in [5], in assay [6], in assay [7] and in [8] was “inactive” throughout. Besides, the Potency result in assay [9], in assay [10], in assay [11], in [12], in assay [13] and in [14] was “inactive” in each case. The Potency entry in assay [15], in [16] and in [17] was “inactive” each time. In addition, the max response in assay [18] is -8.47%; in [19], -1.89% (inactive). For the same compound, the activation in assay [20] was -1.48% (inactive).

Turning to `CC(C)OCC1CO1` (configuration not stated), the Potency in assay [1] and in assay [2] was > 92 µM (inactive) throughout. Moreover, the Potency entry in [3], in assay [4], in assay [5], in assay [6], in assay [7] and in assay [8] was “inactive” throughout. In addition, the Potency result in assay [10], in assay [11], in assay [12], in assay [13], in [14] and in assay [15] was “inactive” throughout. Moreover, the Potency result in assay [16] and in assay [17] was “inactive” each time. The max response in assay [18] is -11.4%; in assay [19], 1.98% (inactive). Moreover, in [20], the activation was 0.457% (inactive).

On to `CCCCNCC`, for which the Potency in assay [1] and in [2] was > 92 µM (inactive) throughout. The Potency entry in [3], in assay [4], in assay [5], in [6], in assay [7] and in [8] was “inactive” each time. In addition, the Potency entry in [9], in [10], in assay [11], in [12], in assay [13] and in assay [14] was “inactive” throughout. In addition, the Potency entry in [15], in assay [16] and in [17] was “inactive” in each case. The max response is -20.9% in [18] and 4.6% (inactive) in assay [19]. In addition, the activation in [20] is -0.56% (inactive).

With `Nc1cc([N+](=O)[O-])ccc1O`, the Potency in assay [1] and in [2] was > 92 µM (inactive) throughout. Moreover, the Potency result in [3], in [4], in [5], in assay [6], in assay [7] and in assay [8] was “inactive” in each case. Also, the Potency entry in [9], in [10], in [11], in [12], in [13] and in assay [14] was “inactive” throughout. Further, the Potency entry in [15], in [16] and in assay [17] was “inactive” throughout. The max response in [18] is -1.99% and 10.2%; in assay [19], 2.5% (inactive) and -26.6% (inactive). In assay [20], the activation was 12.6% (inactive) and 2.53% (inactive).

Turning to `CC(C)COC(=O)COc1cc(Cl)c(Cl)cc1Cl`, the Potency in [1] and in [2] was > 92 µM (inactive) each time. Moreover, the Potency entry in assay [3], in assay [4], in assay [5], in assay [6], in [7] and in assay [8] was “inactive” in each case. Also, the Potency result in assay [9], in [10], in assay [11], in assay [12], in [13] and in assay [14] was “inactive” each time. For the same compound, the Potency result in assay [15], in assay [16] and in assay [17] was “inactive” in each case. Moreover, the max response in [18] was -2.2%; in [19], 8.47% (inactive). The activation in [20] was 1.79% (inactive).

Source of the values: PubChem BioAssay (NCATS).
